Bioassay records (PubChem BioAssay)
Sampled rows, rich in hits. Any-hit rate of the full collection: about 4.8%.
ssDAF12 agonist: S. stercoralis DAF-12 activation, primary screen | HEK293 ssDAF-12/GRIP1 lit1-tk-luc reporter, luminescence; % of 3 µM dafachronic acid response | activation, % at 6.8 µM | 370,000 tested, 1% active;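 active = activation above the mean over all tested compounds plus 3 SD, cut at about 0.9% in these data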;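 note: 0% = DMSO-only wells and 100% = 3 µM delta7-dafachronic acid wells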
hcDAF-12 act: H. contortus DAF-12 activation, primary screen; HEK293 hcDAF-12 lit1-tk-luc reporter, luminescence; 0% DMSO, 100% Δ7-dafachronic acid; activation, % at 6.8 µM; 370,000 tested, 1.4% active; AID 652067;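 active = activation above the mean of all tested compounds plus 3 SD, cut at about 5.5% in these data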;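 note: 100% = response to 3 µM Δ7-dafachronic acid high control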
SMARCA2 activ: activators of SMARCA2 function; MG213 cells, MMTV-luciferase reporter, dexamethasone, overnight; activation, % at 9.1 µM; 370,000 tested, 1% active; in the data active = activation above about 7.8%;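 note: 0% = vehicle wells and 100% = reference activator wells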
DAX1 inh-1: inhibits human nuclear receptor DAX1 | P51843 | HEK293 Gal4-DAX1 luciferase reporter, luminescence | inhibition, % at 6.75 µM | 340,000 tested, 0.99% active | AID 504766;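 active = inhibition above the mean over all tested compounds plus 3 SD, cut at about 4.2% in these data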;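 note: 0% = DAX1-transfected cells with DMSO and 100% = empty-vector control cells with DMSO; inhibition shows as a rise in luminescence from relieved DAX1 repression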
Target sequence (P51843 207-470 limits assumed): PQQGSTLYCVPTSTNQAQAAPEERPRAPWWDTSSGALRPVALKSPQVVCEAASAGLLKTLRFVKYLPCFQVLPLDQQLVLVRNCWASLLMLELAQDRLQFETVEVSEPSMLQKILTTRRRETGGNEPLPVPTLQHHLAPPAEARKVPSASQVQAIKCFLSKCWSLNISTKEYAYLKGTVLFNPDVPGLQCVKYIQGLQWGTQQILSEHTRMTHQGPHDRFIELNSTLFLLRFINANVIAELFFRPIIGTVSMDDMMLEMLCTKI
DAX1 inh-2: blocks DAX1 repression of SF-1 activated StAR promoter; AID 652010; inhibition, % at 6.8 µM; 370,000 tested, 1.1% active; HEK293T StAR-luciferase reporter, SF-1/DAX-1 repression relief;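 active = inhibition above the mean over all tested compounds plus 3 SD, cut at about 3.6% in these data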;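 note: 0% = DAX-1 cells with DMSO and 100% = cells lacking DAX-1 with DMSO; higher inhibition means more luminescence from relief of DAX-1 repression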
hgDAF12 agonist: hgDAF-12 agonism, primary luciferase screen | HEK293 GAL4-hgDAF12 UAS-luciferase reporter, agonist luminescence; normalized to butyrate control | activation, % at 6.8 µM | 370,000 tested, 1.8% active | AID 687014;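 active = activation above a cutoff set at the mean of all screened compounds plus 3 SD, cut at about 10% in these data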;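 note: 0% = DMSO wells and 100% = sodium butyrate wells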
* marks the source's active call; other numbers are inactive results; x = not tested or not shown.

SMILES	ssDAF12 agonist	hcDAF-12 act	SMARCA2 activ	DAX1 inh-1	DAX1 inh-2	hgDAF12 agonist
COCCN(C(=O)CSc1nncn1-c1ccccc1)c1c(N)n(Cc2ccccc2)c(=O)[nH]c1=O	-1	0	-2	0	0	-1
CCC1OC2(C)OC(=N)C1(C#N)C(C#N)(C#N)C2c1ccccc1 (centres undefined)	0	-2	-1	1	0	0
CCOC(=O)N1CCN(C(=O)C(C)n2nc(C)n3c(cc4sccc43)c2=O)CC1 (centres undefined)	-1	-2	-2	1	-1	-2
CCNc1nc(-c2ccc(Cl)cc2)cs1	0	2	3	1	1	12*
Cc1ccccc1C(=O)N/N=C/c1ccccn1	-1	4	10*	1	2	13*
Cc1c(C(=O)NCc2ccco2)oc2c(Cl)cccc12	0	3	0	0	2	-1
Cc1ccc(NC(=O)N2CCCCCC2)cc1	-1	6	2	2	3.9*	5
O=c1oc2ccccc2cc1-c1nc(-c2cccs2)cs1	0.9*	6.1*	7	2	1	4
COc1ccc(/C=C/c2nc(-c3ccccc3O)n[nH]2)cc1OC	-1	0	-1	2	3	12*
COC(=O)c1ccc(NC(=O)c2ccc(NS(=O)(=O)c3cccc4cccnc34)cc2)cc1	x	x	x	0	x	x
CCOC(=O)Cc1csc(NC(=S)NC(=O)c2ccc([N+](=O)[O-])cc2)n1	-1	-1	0	1	0	-3
O=C(CCCN1C(=O)/C(=C/c2ccccc2)SC1=S)NCCCn1ccnc1	-2	-5	-6	0	0	-5
COc1cccc(OC)c1C(=O)NC(=S)NNC(=O)[C@H]1C[C@@H]1c1ccccc1	1.7*	-1	1	0	0	3
CN(C)/C=C/C(=O)c1cccc(Oc2ncccn2)c1	-1	1	2	4.6*	0	-4
O=C(Nc1ccccc1N1CCOCC1)c1cc2ccccc2o1	1.3*	1	1	0	0	2
CC1(NC(=S)NCCCCCCNC(=S)NC2(C)CCS(=O)(=O)C2)CCS(=O)(=O)C1 (centres undefined)	-2	-1	-2	5.0*	1	0
O=C(Nn1c(SCc2cccc([N+](=O)[O-])c2)nc2ccccc2c1=O)c1ccccc1	0	4	-1	2	3	13*
CCOC(=O)CN/C=C(\C#N)c1ccccc1	-1	-1	-3	5.4*	0	-4
CN(C(=S)NC(=O)/C=C/c1ccc(F)cc1)C1CCCCC1	-1	-3	-3	0	0	-1
O=C1NCCN/C1=C\C(=O)c1ccc(Br)cc1	0	4	7	x	2	11*
COC(=O)c1ccc(COc2ccccc2/C=C/C(=O)c2ccc(OCC(=O)O)cc2)cc1	0	5	4	0	0	0
S=C(Nc1ccc(Br)cc1Cl)N1CCCC1	0	2	5	1	4.1*	7
COCCNS(=O)(=O)c1ccc(OCC(=O)N2CCc3ccccc3C2)c(Cl)c1	-1	-2	-2	-1	-1	0
O=C(c1cccs1)N1CCC(c2ccccc2)C1 (centres undefined)	0	2	2	1	1	12*
COc1ccc(OC)c(NC(=O)CN2C(=O)C3(OCCCO3)c3ccccc32)c1	-2	-2	-2	0	0	0
SMILES	ssDAF12 agonist	hcDAF-12 act	SMARCA2 activ	DAX1 inh-1	DAX1 inh-2	hgDAF12 agonist
Cn1c(NC(=O)/C=C\c2ccccc2)cc(=O)n(C)c1=O	1.1*	5	2	4.6*	1	9
COc1cccc(CNc2ccc(F)c(Cl)c2)c1O	-2	0	2	0	1	8
CCOC(=O)c1c(NC(=O)CSc2n[nH]c(-c3ccco3)n2)sc(C)c1C	-1	-2	-3	-1	-1	0
Cc1nn(-c2ccccc2)c(N)c1N=Nc1cccnc1	-1	4	3	1	1	12*
O=C(O)c1cccc2c1C(=O)c1ccccc1C2=O	-1	-1	-3	-1	0	1
O=C(CN1C(=O)CSc2ccccc21)N1CCc2ccccc21	-1	0	-3	1	0	-1
CCC/C(=C1/c2ccccc2C(=O)N1c1ccccc1)c1ccc2[nH]ccc2c1	-2	0	1	-2	-2	-2
COc1cccc(C(=O)NOCc2ccccc2)c1OC	1	3	1	1	4.4*	10
O=C(C/C=N/OCc1c(Cl)cccc1Cl)c1ccccc1	0.9*	4	2	0	1	6
CCOc1ccc(Nc2nc(N)c([N+](=O)[O-])c(N3CCOCC3)n2)cc1	-1	-2	1	-1	-1	1
O=C(c1ccc(-c2ccccc2)cc1)N1CCN(c2ccccc2)CC1	1	1	4	4.8*	0	5
Cc1cccnc1NC(=O)Nc1ccccc1	0	2	2	4	1	5
Cc1ccccc1OCC(=O)OC1CCN(C)CC1	-1	-1	1	1	0	0
COc1ccc(-c2noc(C3CCCN(C(=O)Nc4ccccc4F)C3)n2)cc1 (centres undefined)	-1	0	3	-2	1	11*
Nc1ccn([C@@H]2O[C@H](C(=O)NCCCN3CCCC3=O)[C@@H](O)[C@H]2O)c(=O)n1	-1	-1	-2	x	-1	-1
CCS(=O)(=O)c1ccc2oc(Nc3ccc(C(C)C)cc3)nc2c1	-2	-3	3	-1	0	4
COc1cc(NC(=S)NCCc2ccccc2)c(OC)cc1NC(=O)C(C)C	1.9*	-2	-5	0	-1	-1
CC1CCN(c2ccccc2NC(=O)c2ccc(Br)o2)CC1	1.0*	-1	0	0	0	8
COc1ccc(C2CC(c3ccc(Cl)cc3Cl)n3nc(N)nc3N2)cc1 (centres undefined)	-1	-2	1	5.2*	0	-1
CCCCCNC(=O)C(C1CC1)n1c(=O)c(-c2cc3ccccc3[nH]2)nc2ccccc21 (centres undefined)	0	2	-3	x	0	3
Cc1ccc(-c2nnc(SCC(=O)Nc3ccc(-c4nc5ccc(C)cc5s4)cc3)n2Cc2ccco2)cc1	-1	-1	3	x	-1	11*
O=C(c1cc2ccccc2oc1=O)N(Cc1ccc(F)cc1)C1CCS(=O)(=O)C1 (centres undefined)	0	3	-2	4.5*	2	3
Cc1ccc(OCC(=O)NCC(=O)Nc2ccc(F)cc2)c([N+](=O)[O-])n1	-2	-2	-2	3	0	-2
Cc1ccccc1/C=N/NC(=O)c1cccnc1	0	0	-1	1	0	3
